Source: PubChem BioAssay
Rows were chosen to be rich in hits. Some 1.6% of all compounds tested hit in one or more screens of this group.
VLA-4 inh: inhibition in a human VLA-4 binding assay; P13612; AID 2557; 330,000 tested, 0.2% active; VLA-4 expressing cells, ligand binding flow cytometry; inhibition, % (about 7 µM as worked out from the volumes in the protocol); in the data active = inhibition above about 50%
PKA-R1A act: activates the PKA-R1A holoenzyme complex | activation, % at 11.4 µM | 340,000 tested, 0.083% active | PKA-R1A dissociation, Cy5-IP20 fluorescence polarization; scaled: DMSO 0%, 113 µM cGMP 100%;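 active = percent activation above the mean of all tested compounds plus 3 SD, cut at about 19% in these data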;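 note: higher means more PKAc released from R1A so a rise in polarization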
ATG4B inhibitor: blocks human ATG4B protease cleavage of LC3 substrate. 340,000 tested, 0.51% active. ATG4B cleavage of LC3-PLA2, NBD-HPC fluorescence, 1 h. Q9Y4P1. inhibition, % at 8.33 µM; in the data active = inhibition above about 40%
Target sequence (Q9Y4P1 whole entry, looked up): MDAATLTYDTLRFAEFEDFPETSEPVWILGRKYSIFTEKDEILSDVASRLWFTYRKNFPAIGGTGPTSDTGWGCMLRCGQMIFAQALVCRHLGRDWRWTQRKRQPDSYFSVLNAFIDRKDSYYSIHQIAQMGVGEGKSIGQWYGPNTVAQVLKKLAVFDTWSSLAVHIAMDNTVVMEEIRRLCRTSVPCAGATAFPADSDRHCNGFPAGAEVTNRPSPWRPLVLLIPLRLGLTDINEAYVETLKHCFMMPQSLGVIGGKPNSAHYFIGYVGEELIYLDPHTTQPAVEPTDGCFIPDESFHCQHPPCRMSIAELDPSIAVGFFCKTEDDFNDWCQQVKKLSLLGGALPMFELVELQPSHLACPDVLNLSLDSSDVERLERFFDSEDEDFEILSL
NRP1-CendR mod: NRP-1/CendR interaction modulation; FAM-RPARPAR peptide binding to NRP-1, fluorescence polarization; inhibition, % at 25 µM; 360,000 tested, 0.85% active; AID 602438;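 active = inhibition or corrected inhibition above about 18%, plus a signal ratio from 0.5 to 1.5, limit read from the data, passing the limit was not always enough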
PKA-R2B activ: PKA-R2B complex activation. PKA-R2B holoenzyme dissociation, Cy5-IP20 fluorescence polarization; R2B truncated from residue 108, S112A mutant; 0% DMSO only, 100% 113 µM cGMP. activation, % at 11.4 µM. 340,000 tested, 0.079% active. AID 504700;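 active = activation above a cutoff set at the mean over all compounds plus 3 SD, cut at about 18% in these data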;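 note: higher means more holoenzyme dissociation and a rise in polarization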
R1A FP artifact: counter-screen for PKA-R1A activators: fluorescence polarization artifacts. shares compounds with PKA-R1A act. Cy5-IP20 peptide alone, fluorescence polarization artifact counterscreen. activation, % at 11.4 µM. 280 tested, 7% active;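 active = mean activation over triplicate runs exceeds the adjusted cutoff derived for the parent primary screen, cut at about 19% in these data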;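 note: no PKA protein present so any polarization rise reflects compound interference; 0% = tracer peptide mix alone and 100% = mix with added PKA catalytic subunit; higher means stronger polarization artifact and likely false positive in parent screen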
PKA-R1A act conf: PKA-R1A complex activation, confirmation; 280 tested, 9% active; activation, % at 11.4 µM; shares compounds with PKA-R1A act; AID 504800; Cy5-IP20 fluorescence polarization, PKA-R1A holoenzyme dissociation;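 active = mean activation over replicate wells exceeds the adjusted hit threshold taken from the earlier primary screen, cut at about 20% in these data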;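 note: 0% = holoenzyme mix with DMSO only and 100% = cGMP-activated control wells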
* hit, by the source's call; . = not tested or not shown.

SMILES	VLA-4 inh	PKA-R1A act	ATG4B inhibitor	NRP1-CendR mod	PKA-R2B activ	R1A FP artifact	PKA-R1A act conf
CNc1cccc(-c2cc(OC)c(OC)c(OC)c2)n1	.	.	.	0	.	.	.
O=C(Nc1cccc(Cl)c1)Nc1nnc(-c2ccncc2)s1	-7	22*	-8	-64	7	26*	26*
CC(C)OP(=O)(c1ccc(N(C)C)cc1)C(O)c1cccnc1 (stereo not drawn)	4	-4	-1	7	-1	.	.
Cc1ccc(C(NC(=O)C2CCN(Cc3ccc(Oc4ccccc4)cc3)CC2)c2ccccn2)cc1 (stereo not drawn)	.	.	.	-1	.	.	.
CC(OC(=O)c1ccccc1O)C(=O)Nc1ccc(Cl)cn1 (stereo not drawn)	9	19*	1	4	-7	0	-2
CCOC(=O)[C@H]1[C@H]2COc3cc(OC)ccc3[C@@H]2N2C(=O)N(c3cccc(Cl)c3)C(=O)[C@@]12C	15	12	-1	-9	-12	.	.
Cc1sc(NC(=O)C2CCCCC2C(=O)O)c(C(N)=O)c1-c1ccccc1 (stereo not drawn)	10	19*	-1	0	5	3	1
Cc1ccccc1C(=O)N1CCC(C(=O)Nc2nccs2)CC1	-19	1	-4	0	2	.	.
CNC(=O)COC(=O)c1ccc(OCC(=O)Nc2ccccc2OC)c(OC)c1	-1	22*	-7	8	1	-3	1
C#CCOCCOCCOCCNc1nc(N2CCN(C(=O)[C@H]([C@@H](C)CC)n3cc([C@@H](N)CC(C)C)nn3)CC2)nc(N2CCN(C(=O)[C@H](CCCCN)n3cc([C@@H](N)CO)nn3)CC2)n1	12	20*	-6	13	0	5	1
Nc1nc(SCC(=O)Nc2ccc3c(c2)CCC3)n[nH]1	13	19*	2	-2	-5	6	1
CSc1ncccc1C(=O)OCC(=O)NC1CC1	.	20*	1	2	8	4	3
CCCCOc1ccc(NC(=O)CN2CCN(Cc3ccccc3)CC2)cc1	4	-5	3	-16	-2	.	.
COc1ccccc1N=Nc1c(C)n[nH]c1C	7	19*	-1	3	-5	-1	1
O=C1N/C(=C/c2cccn2-c2ccccc2)C(=O)N1Cc1ccc(F)cc1	9	-7	1	-12	-10	.	.
CC(C)(C)C1(O)CC(C(F)(F)F)=NN1C(=O)Cc1ccc([N+](=O)[O-])cc1 (stereo not drawn)	0	-6	-4	10	7	.	.
CCOC(=O)C1=NNC2C(=O)N(Cc3ccccc3)C(=O)C12 (stereo not drawn)	10	1	-1	0	6	.	.
Cc1cccc(-n2c(SCC(=O)N3CCN(c4ccccn4)CC3)nnc2N2CCOCC2)c1	11	-10	-25	9	-12	.	.
CC(=O)Nc1cccc(NC(=O)c2cccc(-c3ccc(O)cc3)c2)c1	-1	-2	-16	3	-4	.	.
O=C(O)c1ccc(-n2cccn2)c([N+](=O)[O-])c1	-16	20*	-2	-12	0	0	2
O=C(CSc1nnnn1-c1cccnc1)Nc1ccccc1F	-7	6	-7	5	-3	.	.
COc1cc(CN2CCCC(C(=O)N3CCc4ccccc4C3)C2)cc(OC)c1OC (stereo not drawn)	3	-11	-10	-4	-10	.	.
Cc1ccc(NC(=O)C2CC(=O)n3c(nc4ccccc43)N2)cc1C (stereo not drawn)	-23	19*	6	4	-6	2	5
COC(=O)c1cccc(-n2c(=O)n(Cc3ccccc3)c(=O)c3[nH]cnc32)c1C	-12	4	1	10	1	.	.
O=C(CC[C@H]1O[C@@H](n2ccc(=O)[nH]c2=O)[C@H](O)[C@@H]1O)N[C@H](Cc1ccccc1)C(=O)NC1CCCCC1	.	.	.	0	.	.	.
SMILES	VLA-4 inh	PKA-R1A act	ATG4B inhibitor	NRP1-CendR mod	PKA-R2B activ	R1A FP artifact	PKA-R1A act conf
C/C(CCc1ccccc1)=N\NC(=S)NCCc1ccccc1	8	0	-8	8	-7	.	.
CC(=O)N1C(=O)c2cccc3cccc(c23)C(=O)N1C(C)=O	-2	.	5	.	.	.	.
COc1cccc(C(=O)NC(c2ccccc2)C2CCCC2)c1 (stereo not drawn)	7	1	9	10	-1	.	.
CCOC(=O)c1cc(C)sc1NC(=O)c1ccc(Cl)s1	4	20*	-3	-2	0	1	-2
CC(C)Cc1nnc(NC(=O)c2cccc(S(=O)(=O)N3CCOCC3)c2)s1	-5	4	-4	5	9	.	.
CC(CCC(=O)O)C1CC[C@@]2(C)C3C(=O)CC4C(C)(C)C(O)CC[C@]4(C)C3C(=O)C[C@]12C (stereo partly drawn)	-4	20*	-5	8	6	8	4
CN(C)S(=O)(=O)c1ccc(NCC2COc3ccccc3O2)c([N+](=O)[O-])c1 (stereo not drawn)	0	-5	0	-13	-9	.	.
CCOC(=O)[C@]12CCCC=C1N(CCc1ccc(OC)c(OC)c1)C(=O)[C@H](CC(=O)NCCc1ccccc1OC)C2	.	.	.	5	.	.	.
Brc1ccccc1CN1CCC(N2CCCCC2)CC1	3	21*	-3	-9	9	5	6
CN1CCN(S(=O)(=O)c2ccc(Br)c3ccccc23)CC1	5	5	-8	0	6	.	.
Cc1ccc(NC(=O)CSc2nc3ccccc3c(=O)n2CC2CCCO2)cc1 (stereo not drawn)	-11	19*	6	10	3	-4	3
CCC1=NN(C(=O)Cc2ccc(OC)cc2)C(O)(C(F)(F)F)C1 (stereo not drawn)	15	19*	-18	-14	8	3	-1
COc1ccccc1N1CCN(C(=O)c2cc(S(=O)(=O)N3CCOCC3)ccc2C)CC1	.	19*	2	-2	-1	-2	0
CC1=CC(=O)C(C(C)C)=C/C1=N\OC(=O)c1cccc2nc(C)oc12	-5	19*	-6	-12	-1	2	2
[O-][n+]1ccccc1SCc1ccccc1	-6	19*	-3	-2	3	2	3
Cc1cccc(NS(=O)(=O)c2ccc(Oc3ccccc3)cc2)n1	14	20*	-10	6	-5	3	3
Cc1sc2nc(SCC(=O)N(CCO)CCO)nc(N)c2c1C	-6	10	1	-8	-10	.	.
CCOc1ccc(-c2nnn(CCC(=O)O)n2)cc1OC	-10	19*	1	-2	-7	1	-1
